Assay results as given in PubChem BioAssay (NCI).
This is part of a sample that, as a whole, favours compounds with a hit. Of some 83,000 tested, about 20% had one in any assay.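 96-well plates, one dose, 48 hours. Percent growth reported; active if below 10.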 Unmarked numbers belong to inactive results. The source made the active and inactive calls.

What follows are compounds tested on CCRF-CEM leukemia (assay: NCI-60 one-dose screen, 48 h (100 = growth as untreated, 0 = no growth, -100 = all killed)). Settings: 10 µM unless noted.

Q: CCOC(=O)c1sc(/N=C2\NC(=O)/C(=C/c3ccc(N4CCN(C)CC4)cc3)S2)nc1C was tested. Which growth did it give?
A: 91.7%

Q: Which growth does the source give for Cc1cc(C)c2nc(Nc3nc(C)c(C)c(=O)[nH]3)nc(C)c2c1 here?
A: 7.98% (active)

Q: With CCOC(=O)C1=C(C)n2nc(CC#N)c(C#N)c2NC1c1ccc(Cl)cc1 (stereo not given) as the compound, how does the growth read?
A: 96.4%

Q: How did the growth turn out when COc1ccc2oc(=O)cc(-c3nc4ccc(N)cc4[nH]3)c2c1 was run?
A: 108%

Q: How did the growth turn out when CCOC(=O)NCCc1nc2c([nH]1)c(=O)n(C)c(=O)n2C was run?
A: 101%

Q: Which growth does the source give for NC(=O)C(O)(c1ccccc1)c1ccccc1 here?
A: 87.9%

Q: Which growth does the source give for O=C1Nc2ccc(Cl)cc2/C1=N/c1nc(-c2ccc(F)cc2)cs1 here?
A: 11.1%

Q: For Cc1nnc(/N=C2\NC(=O)/C(=C/c3ccsc3)S2)s1, which growth is on record?
A: 95.1%

Q: With N#Cc1ccc(C2C3=C(CCCC3=O)OC3=C2C(=O)c2ccccc2C3=O)cc1 (stereo not given) as the compound, how does the growth read?
A: 15.8%

Q: For COCCOCCOCc1n(Cc2ccc3ccccc3c2)c2ccccc2[n+]1Cc1ccc2ccccc2c1, which growth is on record?
A: 12%

Q: CC1(C)CC[C@]2(c3nnc(-c4ccncc4)o3)CC[C@]3(C)C(=CC[C@@H]4[C@@]5(C)CCC(=O)C(C)(C)[C@@H]5CC[C@]43C)[C@@H]2C1 was tested. Which growth did it give?
A: 75.5%

Q: O=c1[nH]c(-c2cccc(F)c2)cc2cc(F)ccc12 was tested. Which growth did it give?
A: 13.6%

Q: Which growth does the source give for Cc1ccccc1NC(=O)c1sc2nc(C)c(C(C)O)cc2c1N (stereo not given) here?
A: 45.7%

Q: With O=C1NN(c2ccccc2)C(c2ccc(Cl)cc2)N2CCC[C@H]12 (stereo not given in full) as the compound, how does the growth read?
A: 107%

Q: For COc1ccc(Nc2cc(NC(=O)CNc3cc(OC)c(Cl)c(OC)c3Cl)ncn2)cc1, which growth is on record?
A: 89.3%
